# CRFR2-BP ag: CRF-BP/CRF-R2 complex agonism. HEK293 CRF-R2/CRF-BP, calcium dye fluorescence (FLIPR); percent of saturating CRF peptide response. activation, % at 13.2 µM. 350,000 compounds, 0.46% hits. AID 588473;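 active = activation of at least 50%, plus an integration ratio under a set limit after plate pattern correction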;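 also: plate controls were neutral control wells without compound for no effect and CRF at EC100 for full effect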
# IDE inh: inhibits human insulin-degrading enzyme in HEK cells. P14735. FAbetaB cleavage, fluorescence polarization. inhibition, % at 5.59 µM. 320,000 compounds, 0.41% hits. AID 434962;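 active = percent inhibition above the average of all tested compounds plus 3 SD, set per screening campaign, cut at about 16% in these data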;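 also: IDE supplied by intact live HEK cells; FP after avidin binding of uncleaved biotin substrate so inhibition keeps polarization high; 0% = DMSO wells and 100% = 60 µM reference IDE inhibitor Ii1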
# Target sequence (P14735 whole entry, looked up): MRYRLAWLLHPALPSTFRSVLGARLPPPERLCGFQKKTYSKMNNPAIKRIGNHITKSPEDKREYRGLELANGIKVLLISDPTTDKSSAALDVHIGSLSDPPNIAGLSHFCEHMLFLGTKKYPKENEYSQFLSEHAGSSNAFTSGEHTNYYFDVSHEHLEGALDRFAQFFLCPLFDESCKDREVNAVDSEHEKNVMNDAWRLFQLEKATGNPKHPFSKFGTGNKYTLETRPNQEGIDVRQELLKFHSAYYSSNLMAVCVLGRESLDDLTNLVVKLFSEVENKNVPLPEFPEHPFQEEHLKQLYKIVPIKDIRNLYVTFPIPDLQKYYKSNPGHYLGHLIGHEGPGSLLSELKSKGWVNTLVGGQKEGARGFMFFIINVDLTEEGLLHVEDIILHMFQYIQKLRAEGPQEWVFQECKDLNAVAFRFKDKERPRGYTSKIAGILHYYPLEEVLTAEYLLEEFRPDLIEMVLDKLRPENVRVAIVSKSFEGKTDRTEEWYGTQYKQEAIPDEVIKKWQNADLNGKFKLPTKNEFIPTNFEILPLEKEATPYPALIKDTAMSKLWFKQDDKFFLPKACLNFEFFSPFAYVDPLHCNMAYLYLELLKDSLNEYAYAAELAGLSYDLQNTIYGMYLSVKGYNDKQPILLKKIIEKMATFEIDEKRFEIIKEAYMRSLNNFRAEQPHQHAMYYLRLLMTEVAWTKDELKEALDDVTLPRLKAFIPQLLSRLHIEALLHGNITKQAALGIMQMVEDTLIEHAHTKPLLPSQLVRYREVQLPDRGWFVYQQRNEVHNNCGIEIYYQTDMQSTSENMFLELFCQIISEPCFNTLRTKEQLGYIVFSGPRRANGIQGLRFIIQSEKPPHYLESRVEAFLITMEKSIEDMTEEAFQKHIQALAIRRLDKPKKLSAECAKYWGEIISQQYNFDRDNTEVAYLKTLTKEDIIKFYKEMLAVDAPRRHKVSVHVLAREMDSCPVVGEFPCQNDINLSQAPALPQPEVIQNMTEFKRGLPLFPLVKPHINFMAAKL
# TPT1 inhibitor: inhibitors of Candida albicans tRNA 2'-phosphotransferase TPT1; recombinant caTPT1, FP RNA substrate dephosphorylation; inhibition, % at 5 µM; 300,000 compounds, 0.81% hits; AID 1962;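 active = inhibition above the mean of all tested compounds plus 3 SD, set per screening campaign, cut at about 24% in these data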;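 also: plate controls were DMSO alone for no effect and ferristatin control at 100 nM for full effect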
# IDE cell activ: boosts human insulin-degrading enzyme activity in HEK cells. P14735. FAbeta-B cleavage, fluorescence polarization; 0% vehicle, 100% cell-free pure enzyme wells. activation, % at 5.96 µM. 340,000 compounds, 0.073% hits. AID 493087;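 active = activation above the mean of all tested compounds plus 3 SD, set per screening campaign, cut at about 17% in these data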
# Myeloid diff MLP: promotes myeloid progenitor differentiation. ER-HoxA9 myeloid progenitors, lysozyme-GFP differentiation, flow cytometry. AID 624256. calls only at 10 µM. 360,000 compounds, 1% hits;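 active = normalized GFP-positive differentiation at or above the plate's own cutoff, the solvent-only control mean plus 3 SD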;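 also: cells exposed to compound for four days before flow analysis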
# CRFR2-BP antag: antagonists of CRF-binding protein/CRF-R2 receptor complex; HEK293 CRF-R2/CRF-BP, CRF-induced calcium fluorescence; inhibition, % at 11.8 µM; 350,000 compounds, 0.59% hits; AID 588475;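 active = inhibition of the ligand-induced calcium signal above about 50% at the single tested concentration, limit read from the data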
# * hit, by the source's call; i = inactive; ? = inconclusive; nt = no result shown; + = active, no number. Hits are enriched below; roughly 2.6% of the tested compounds scored in any of these assays.
SMILES,CRFR2-BP ag,IDE inh,TPT1 inhibitor,IDE cell activ,Myeloid diff MLP,CRFR2-BP antag
COc1cc(SC)ccc1C(=O)Nc1ncc(C)s1,0.3,2.8,0.4,2.0,i,104.5*
COc1ccc2c(c1)[nH]c1c(N3CCN(Cc4ccc5c(c4)OCO5)CC3)ncnc12,-1.1,14.0,-3.5,-15.3,i,-24.0
O=C(Nc1nnc(S(=O)(=O)N2CCCCC2)s1)c1cccc(Br)c1,13.9,1.1,-2.2,1.4,i,58.5*
CC(C)N1CCc2c(sc(NC(=O)c3cc4cc([N+](=O)[O-])ccc4s3)c2C(N)=O)C1,133.6*,nt,nt,3.9,?,-137.0
Cc1ccc(N2CC(C(N)=O)CC2=O)cc1 (centres undefined),-1.6,4.5,-3.6,1.4,i,-7.7
CN1CCS/C1=C\C=C1/SC(=S)N(CC(=O)O)C1=O,107.1*,nt,nt,-100.7,i,-75.6
CCC1(c2ccc(F)cc2)NC(=O)N(CC(=O)c2cc(C)n(C3CC3)c2C)C1=O (centres undefined),65.9*,-0.6,0.7,0.2,i,-46.4
CSc1nc2ccccc2cc1/C=C(\C#N)c1ccccc1,1.1,-1.0,-7.0,1.2,nt,-6.8
Cc1cc(N2CCN(C(=O)c3ccco3)CC2)n2nc(-c3cccc(F)c3)cc2n1,-0.6,9.8,0.3,-13.6,+,10.4
NC(=O)CSc1nnc(-c2ccc(S(=O)(=O)N3CCCCC3)cc2)n1-c1ccccc1,36.9,4.2,-1.5,4.2,i,-62.6
O=C(COC(=O)CCc1ccc(S(=O)(=O)N2CCOCC2)cc1)Nc1ccccc1OC(F)F,2.4,-1.9,nt,2.9,i,105.0*
O=C(NC1CCCC1)C(c1ccccc1)N(C(=O)c1csnn1)c1ccccc1F (centres undefined),0.2,4.2,-1.0,2.4,i,-3.9
COCCn1c(-c2ccccc2)csc1=Nc1cccnc1,-0.3,6.2,-0.8,nt,i,92.5*
CCc1nc2ccccc2n1CCC(C)C,-0.1,-0.8,1.0,5.0,i,1.6
COCCN1CC(=O)N(c2cccc(C)c2C)C(c2ccc(Cl)cc2)C1=O (centres undefined),-2.8,-1.6,-2.7,-3.6,i,56.2*
O=C(CC1SC(N2CCCCC2)=NC1=O)Nc1ccc(C(=O)NCCc2ccc(F)cc2)cc1 (centres undefined),-1.0,-1.7,nt,2.3,+,24.5
COC(CNc1ncnc2c1cnn2C)OC,0.8,-7.9,-0.4,7.9,i,53.4*
Cc1nn(CC(=O)c2ccccc2Cl)c(C)c1[N+](=O)[O-],-0.2,5.2,0.3,5.1,i,-2.1
C=CCn1nnnc1SCC(=O)Nc1ccc(C(=O)OC)cc1,0.2,-4.8,0.4,-0.5,i,-6.7
Cc1ccc2nc(SCC(=O)Nc3cccc(S(N)(=O)=O)c3)[nH]c2c1,-0.7,4.6,-4.5,2.7,i,-3.6
COc1ccc(-c2[nH]ncc2Oc2ccccc2OC)c(O)c1,-1.0,0.5,2.1,-2.2,+,7.3
COc1ccc(OCC(O)CN2C(=O)c3ccccc3C2=O)cc1 (centres undefined),-0.5,-5.4,-2.4,3.4,+,5.7
C=CCC[C@@H](Cc1ccc(F)cc1)C(=O)OC[C@H](Cc1c[nH]c2ccccc12)NC(=O)[C@@H](CC=C)CC(=O)NCCO,58.1*,3.4,nt,7.3,i,-27.0
O=C1NC(=S)S/C1=C\c1cc(Cl)ccc1Cl,29.5,nt,nt,6.5,i,70.0*
COc1ccc(-c2sc3ccc(OC)cc3c2C#Cc2cncn2C)cc1,0.8,5.9,nt,-1.8,+,-7.0
COc1cccc2c1C(=O)c1c(O)c3c(c(O)c1C2=O)CC(O)(C(=O)CO)CC3OC1CC(N(C)C)C(O)C(C)O1 (centres undefined),90.9*,nt,nt,0.3,nt,-102.3
COc1ccc(CNC2C[C@H]3CCCC(=O)N4CC[C@@H](C2)[C@@H]34)cc1 (some centres undefined),0.3,nt,nt,5.3,i,-6.4
